Bioassay records from PubChem.
hNpr1 antagonist = blocks ANP-stimulated signaling of human Npr1 receptor; HEK293 hNpr1 GloSensor cGMP, ANP-stimulated luminescence; Potency, µM (top dose mostly 46.3 µM), most hits filed as inhibitors; actives 1.6% (n = 76,000); P16066; calls by dose curve; note: nearly all actives have a fitted effect of over 60% in size
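Compound pre-incubated 30 min at room temperature on GloSensor-loaded HEK293 cells stably carrying hNpr1 and the pGS-40F cGMP biosensor. Stimulation uses hNppA at 0.1 nM final; luminescence is taken at baseline and 20 min post-agonist.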
HEK cytotox = HEK 293 cell cytotoxicity; AID 1345083; HEK 293 viability, ATP luminescence (CellTiter-Glo), 48-72 h; actives 6.6% (n = 94,000); Potency, µM (highest dose often 115 µM), most hits filed as inhibitors; note: nearly all actives have a fitted effect of over 60% in size
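HEK 293 cells seeded at 250 cells/well were exposed to compound for 48 or 72 hr at 37 degree Celsius. Viability taken as ATP content by CellTiter-Glo luminescence.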
GPT2 inhibitor = GPT2 alanine aminotransferase inhibition; Q8TD30; Recombinant GPT2, coupled pyruvate oxidase/HRP Amplex Red fluorescence; Potency, µM (titrated, usually from 57.7 µM), hits mostly inhibitors; actives 0.25% (n = 100,000); AID 1671188; note: nearly all actives have a fitted effect of over 60% in size
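GPT2 10ng/uL, a-KG 250uM, L-Ala 2mM, HEPES pH7.5 + 0.0001% Tween; 30 min RT. Then Amplex mix (PO/HRP/ThPP), 30 min RT dark, fluorescence. AOA 50uM used as positive control.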
3T3 cytotox = NIH 3T3 cell cytotoxicity; NIH 3T3 viability, CellTiter-Glo ATP luminescence, 48-72 h; Potency, µM (top dose mostly 96.7 µM), hits mostly inhibitors; actives 4.3% (n = 94,000); AID 1345082; note: nearly all actives have a fitted effect of over 55% in size
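First NIH 3T3 cells are plated at 400 cells/well; next compound is pinned in; then plates incubate 48 or 72 hr at 37 °C; finally CellTiter-Glo is added and luminescence read after 10 min.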
FLuc inh = Photinus pyralis luciferase inhibition; P08659; Potency, µM (series often up to 115 µM), usual class: inhibitors; purified P. pyralis luciferase, luminescence, biochemical; actives 2.5% (n = 76,000); note: nearly all actives have a fitted effect of over 65% in size
Target sequence (P08659 whole entry, looked up): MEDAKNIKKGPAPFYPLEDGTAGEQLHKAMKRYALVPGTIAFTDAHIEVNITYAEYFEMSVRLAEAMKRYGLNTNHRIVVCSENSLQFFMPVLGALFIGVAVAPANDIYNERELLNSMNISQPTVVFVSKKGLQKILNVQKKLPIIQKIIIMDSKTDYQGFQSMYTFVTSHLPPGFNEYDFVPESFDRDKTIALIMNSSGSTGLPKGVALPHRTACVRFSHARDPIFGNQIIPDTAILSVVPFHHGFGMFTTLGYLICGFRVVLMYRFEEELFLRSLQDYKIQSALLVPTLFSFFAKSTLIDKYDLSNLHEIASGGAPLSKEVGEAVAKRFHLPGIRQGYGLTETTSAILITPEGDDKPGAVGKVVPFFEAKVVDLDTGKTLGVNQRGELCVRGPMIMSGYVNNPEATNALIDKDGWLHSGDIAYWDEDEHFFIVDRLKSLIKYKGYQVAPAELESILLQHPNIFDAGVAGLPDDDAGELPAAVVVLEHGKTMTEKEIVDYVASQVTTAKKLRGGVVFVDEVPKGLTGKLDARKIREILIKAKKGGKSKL
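Purified 10nM P. pyralis luciferase with 10uM D-luciferin and 10uM ATP in 50mM Tris acetate pH 7.5, 10mM Mg acetate, 0.01% Tween-20, 0.05% BSA. qHTS titration; luminescence read by CCD imager.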
Each line names hits and unclear results; the compound was inactive in the other large screens; ! = not confirmed by another sample. Compounds with a hit are over-represented: about 10% of the library has one in this group of screens. Unless noted, calls come from the whole dose curve; as a rule, active = well fitted curve in the direction sought with a large enough effect; inconclusive = small, poorly fitted or top-dose-only effect, or another doubt; inactive = no such curve, though single readings can be large; an effect the other way counts as inactive or inconclusive.

CC1Oc2ccc(NC(=O)COc3ccccc3)cc2CN(Cc2ccccc2Cl)C1=O (stereo unspecified)	HEK cytotox 25.1µM, 3T3 cytotox inconclusive
CC1=C[C@@H](CNC(=O)c2cncnc2)[C@H](C(C)C)C[C@H]1Cc1nnc(-c2ccncc2)o1	HEK cytotox 79µM, 3T3 cytotox inconclusive
Cc1cc(C)cc(-c2ccc(CN3CCCC3C(=O)Nc3ccccc3Cl)cc2)c1 (stereo unspecified)	none (no result: hNpr1 antagonist, FLuc inh)
Cn1cccc1C(=O)N1CCO[C@@H](COc2ccccn2)[C@@H]1c1ccccc1	HEK cytotox inconclusive, 3T3 cytotox inconclusive (no result: hNpr1 antagonist, FLuc inh)
O=S(=O)(c1cccs1)N1CC(c2noc(C3CCCN3CC3CC3)n2)C1 (stereo unspecified)	HEK cytotox inconclusive
Cn1ccc2c(C(=O)NCc3cccnc3)nc(-c3cccc(N4CCOCC4)c3)cc21	HEK cytotox inconclusive, 3T3 cytotox inconclusive
CC(C)[C@H](NC(=O)Cn1nc2c(cc1=O)CCCCC2)C(=O)O	FLuc inh 22µM
COc1ccc(Nc2cnc3ccc(-c4ccc(OC)nc4)nn23)cn1	HEK cytotox inconclusive, GPT2 inhibitor inconclusive, 3T3 cytotox inconclusive
CC1(c2ccccc2)N(Cc2ccccc2)C(=O)OC12CCN(Cc1cccnc1)CC2 (stereo unspecified)	HEK cytotox inconclusive, 3T3 cytotox 100µM
Cc1cc(C)cc(-c2ccc(CN3CCCC3C(=O)NCc3ccc(F)cc3)cc2)c1 (stereo unspecified)	HEK cytotox inconclusive, 3T3 cytotox inconclusive (no result: hNpr1 antagonist, FLuc inh)
O=C(Nc1ccc2c(N3CCOCC3)ncnc2c1)c1cccc(Cl)c1	HEK cytotox inconclusive, 3T3 cytotox 7.1µM
COc1ccc(C(=O)NC2CN(c3ccnc4ccnn34)C2)cc1	none (no result: hNpr1 antagonist, FLuc inh)
Clc1cc(NC2CCCCCC2)n2nccc2n1	HEK cytotox 89.1µM, 3T3 cytotox inconclusive
CCc1noc(-c2nc(-c3ccc(F)c(F)c3)no2)n1	FLuc inh inconclusive
COc1ncccc1-c1nccn2c(C3CN(C(=O)c4cc5ccccc5[nH]4)C3)ncc12	HEK cytotox inconclusive
O=[S+]1([O-])NCC2(CCN(Cc3ccc(OC(F)(F)F)cc3)C2)Nc2ccccc21 (stereo unspecified)	HEK cytotox 79.4µM, 3T3 cytotox inconclusive
Cc1nn2c(c1-c1ccccc1-c1ccccc1)N(C(=O)c1ccnn1C)CCC2	3T3 cytotox inconclusive
COc1ccc(-c2cc(C[C@H]3CNCC[C@H]3CC(=O)NCc3ccccc3OC)no2)cc1	HEK cytotox inconclusive, 3T3 cytotox 71µM
N#Cc1cccc(-c2ccnc(N[C@H]3CO[C@H]4[C@@H]3OC[C@H]4OC(=O)Nc3cccc(C(F)(F)F)c3)n2)c1	hNpr1 antagonist inconclusive, HEK cytotox 28µM, GPT2 inhibitor inconclusive
CC(C)(C)C(Cn1ccnc1)NC(=O)c1cc(COc2ccc3c(c2)CCCC3)on1 (stereo unspecified)	HEK cytotox 25.1µM, 3T3 cytotox 20µM, FLuc inh inconclusive
C=CCN1CC2(CCC1=O)CCN(c1nccc(C(F)(F)F)n1)CC2	HEK cytotox inconclusive, GPT2 inhibitor inconclusive, 3T3 cytotox inconclusive
Cc1noc2c(NC3CCN(C)CC3)cc(-c3cccs3)nc12	HEK cytotox 79µM, 3T3 cytotox inconclusive
CC(=O)N1CCC(N2CCC(N3C(=O)C4(CCCCC4)C3c3ccncc3)CC2)CC1 (stereo unspecified)	3T3 cytotox inconclusive
Cc1cccc(CNC(=O)C2CC(c3ccc(F)c(C)c3)CN(C(=O)c3ccccc3)C2)c1 (stereo unspecified)	HEK cytotox 39.8µM, 3T3 cytotox 25.1µM
c1ccc(-c2ccc3ncc(Nc4ccncc4)n3n2)cc1	HEK cytotox inconclusive, 3T3 cytotox inconclusive
COc1ccc(OCc2cc(C(=O)NCCc3nc(C)c(C)s3)no2)c(Cl)c1	HEK cytotox 32µM, 3T3 cytotox inconclusive, FLuc inh inconclusive
COc1ccc(-c2cc(N3CCC(NC(=O)c4cc(OC)c(OC)c(OC)c4)C3)n[nH]2)cc1 (stereo unspecified)	HEK cytotox inconclusive
CC(C)CNc1nccc(C2(c3ccccc3Cl)CCNCC2)n1	HEK cytotox 25µM, 3T3 cytotox 28µM
COc1ccccc1-c1cccc(C(=O)N2CCN(C(=O)NC3CCCC3)CC2)c1	HEK cytotox inconclusive, 3T3 cytotox inconclusive (no result: hNpr1 antagonist, FLuc inh)
O=C1Nc2ccccc2CC12CCN(Cc1ccc(OC(F)(F)F)cc1)C2 (stereo unspecified)	hNpr1 antagonist inconclusive, HEK cytotox 28.2µM, 3T3 cytotox inconclusive
Cc1ccc(CN2CCC3(CC2)CC(c2cccnc2)=NO3)cc1	HEK cytotox 79µM!, 3T3 cytotox inconclusive
O=C(c1cc(-c2cccc(C(F)(F)F)c2)c2nncn2n1)N1CCCC1	none (no result: hNpr1 antagonist, FLuc inh)
COc1ccc(CN2CC(Oc3ccc(F)c(C)c3)C2)cc1	HEK cytotox 89µM, 3T3 cytotox inconclusive
c1ccc(-c2ccc3ncc(Nc4cccnc4)n3n2)cc1	HEK cytotox inconclusive, GPT2 inhibitor inconclusive, 3T3 cytotox inconclusive
COc1ccccc1-c1cc(C(=O)NCC2CC2)c2cnn(C)c2n1	none (no result: hNpr1 antagonist, GPT2 inhibitor, FLuc inh)
COc1ccc(C(=O)N2CCC(c3nn(-c4ccc(Cl)cc4)c(=O)[nH]3)CC2)cc1	HEK cytotox inconclusive, 3T3 cytotox inconclusive
COc1ccc(CN2Cc3cc(NC(=O)Cc4ccccc4)ccc3OC(C)C2=O)cc1 (stereo unspecified)	HEK cytotox inconclusive, 3T3 cytotox inconclusive
O=C(Nc1ccccc1F)C1CCCN(Cc2cccc(-c3ccc(F)cc3F)c2)C1 (stereo unspecified)	HEK cytotox inconclusive, 3T3 cytotox inconclusive (no result: hNpr1 antagonist, FLuc inh)
COc1ccc(Cn2c(=O)c(C(=O)N3CCN(C(=O)c4ccccc4)CC3)nc3cccnc32)cc1	none (no result: hNpr1 antagonist, FLuc inh)
COc1ccccc1Cn1ccn2nc3c(c2c1=O)CCCC3	HEK cytotox 44.7µM, 3T3 cytotox inconclusive
COc1ccc(C(=O)NC2CCN(c3cc(-c4ccc(Cl)cc4)[nH]n3)C2)cc1F (stereo unspecified)	HEK cytotox 40µM, 3T3 cytotox inconclusive
O=C(c1ccoc1)N1CC(Oc2cccc(-c3nc(-c4ccccc4)no3)c2)C1	HEK cytotox inconclusive, 3T3 cytotox inconclusive, FLuc inh inconclusive
C#CCNC(=O)c1cc(-c2cccc(C(F)(F)F)c2)c2nncn2n1	HEK cytotox 10µM, 3T3 cytotox inconclusive (no result: hNpr1 antagonist, FLuc inh)
O=C1Nc2ccccc2CC12CCCCN2Cc1ccc(F)cc1 (stereo unspecified)	HEK cytotox 79.4µM, 3T3 cytotox inconclusive
COc1ccccc1-c1cccc(CN2CCCC(C(=O)NC3CC3)C2)c1 (stereo unspecified)	HEK cytotox inconclusive, 3T3 cytotox inconclusive (no result: hNpr1 antagonist, FLuc inh)
COc1ccccc1Nc1ccnc(N2CCN(C(C)=O)CC2)n1	none (no result: hNpr1 antagonist, FLuc inh)
CNC(=O)c1ccc(-c2ccc(OC)nn2)cc1Cl	none (no result: hNpr1 antagonist, GPT2 inhibitor, FLuc inh)
COc1ccccc1-c1cccc(CN2CCCC(C(=O)N3CCCCC3)C2)c1 (stereo unspecified)	HEK cytotox 79.4µM, 3T3 cytotox inconclusive (no result: hNpr1 antagonist, FLuc inh)
COc1ccc(S(=O)(=O)NC[C@@H]2C=C(C)[C@H](CC(=O)NCc3ccc(C#N)cc3)C[C@H]2C(C)C)cc1	HEK cytotox inconclusive, 3T3 cytotox 25µM
Cc1ccc(C(=O)N2CCC3(CC2)CC(c2cccc(C(F)(F)F)c2)=NO3)cc1	HEK cytotox 44.7µM!, GPT2 inhibitor inconclusive, 3T3 cytotox inconclusive
Cc1ccc(OCc2nc(C3CCN(C(=O)NCc4ccccc4)C3)no2)cc1 (stereo unspecified)	HEK cytotox 45µM, GPT2 inhibitor inconclusive, 3T3 cytotox inconclusive (no result: hNpr1 antagonist, FLuc inh)
